# Paper PMC4336329 (PLoS ONE, 2015)
# Screen size: about 310,000 compounds; about 14,000 (4.5%) showed an effect of 50% or more. Effects have a minus sign here. Shown is part of a subset that was picked to be rich in strong results.
# Biological target: human ether-à-go-go-related gene (hERG) potassium channel (human, UniProt Q12809)
# Test: primary screen, population patch clamp on CHO cells stably expressing hERG; higher = less effect of the substance
# 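Note: peak tail current of the secondary pulse compared with the same well before compound.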
# human ether-à-go-go-related gene (hERG) potassium channel, sequence (Q12809 whole entry, looked up): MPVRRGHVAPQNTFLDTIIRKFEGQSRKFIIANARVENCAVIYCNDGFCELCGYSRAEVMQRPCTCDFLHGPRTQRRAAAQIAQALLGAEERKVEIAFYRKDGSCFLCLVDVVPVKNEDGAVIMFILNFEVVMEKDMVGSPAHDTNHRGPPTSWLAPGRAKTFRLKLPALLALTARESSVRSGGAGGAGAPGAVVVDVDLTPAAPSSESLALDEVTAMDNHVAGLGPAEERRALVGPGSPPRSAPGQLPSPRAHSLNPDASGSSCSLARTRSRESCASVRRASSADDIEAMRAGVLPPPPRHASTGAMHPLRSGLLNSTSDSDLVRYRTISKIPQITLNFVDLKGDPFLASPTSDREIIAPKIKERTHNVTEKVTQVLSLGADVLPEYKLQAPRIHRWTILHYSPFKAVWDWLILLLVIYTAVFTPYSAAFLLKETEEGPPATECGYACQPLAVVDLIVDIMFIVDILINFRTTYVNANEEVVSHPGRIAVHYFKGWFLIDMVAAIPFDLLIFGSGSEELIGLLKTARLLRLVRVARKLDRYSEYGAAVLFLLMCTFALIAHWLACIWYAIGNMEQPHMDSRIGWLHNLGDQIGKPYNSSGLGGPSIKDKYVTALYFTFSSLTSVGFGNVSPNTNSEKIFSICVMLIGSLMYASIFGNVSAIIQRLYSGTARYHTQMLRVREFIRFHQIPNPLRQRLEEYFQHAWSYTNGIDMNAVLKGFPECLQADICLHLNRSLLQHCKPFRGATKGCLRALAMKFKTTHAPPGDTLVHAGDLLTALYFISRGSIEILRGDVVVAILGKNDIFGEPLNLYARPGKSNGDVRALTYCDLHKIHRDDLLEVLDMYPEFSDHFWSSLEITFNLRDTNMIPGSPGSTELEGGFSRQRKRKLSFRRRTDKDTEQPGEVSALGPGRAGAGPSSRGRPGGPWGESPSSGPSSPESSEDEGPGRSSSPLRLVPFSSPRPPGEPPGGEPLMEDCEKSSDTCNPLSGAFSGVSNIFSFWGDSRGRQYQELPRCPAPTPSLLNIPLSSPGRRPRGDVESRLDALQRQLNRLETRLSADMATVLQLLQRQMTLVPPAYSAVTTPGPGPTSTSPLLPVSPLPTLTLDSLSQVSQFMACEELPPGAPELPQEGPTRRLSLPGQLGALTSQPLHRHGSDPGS
row,Structure (SMILES),"hERG current change (%, negative = inhibition) at 10uM [%]"
1,COc1ccccc1/C=C/C(=O)OCC(=O)c1cc(C)n(C)c1C,-0.348
2,O=C(CC(=O)N1CCN(c2ccccn2)CC1)Nc1ccc2nc3n(c(=O)c2c1)CCCCC3,-17.9
3,CCCCCCCNC(=O)C1(CC2CC(c3ccc(Cl)cc3)=NO2)CCN(C(=O)Cc2ccc(F)cc2)CC1 (centres unmarked),-11
4,O=C(Nc1ncccc1O)c1cccc(S(=O)(=O)NCc2ccccc2)c1,-20.3
5,Cc1ccc(C2=NN(S(C)(=O)=O)C(c3ccc4c(c3)OCO4)C2)cc1 (centres unmarked),-2
6,Nc1ccc(S(=O)(=O)Nc2ccc(C(=O)c3ccccc3)cc2)cc1,-2.92
7,O=C(Nc1cccnc1)c1sc(Nc2ccccc2F)nc1-c1ccccc1,20.5
8,CCCc1nc(N2CCCC2)c(C#N)c2c1CCCC2,4.06
9,OCCC1CN(CC(c2ccccc2)c2ccccc2)CCN1C1CCCC1 (centres unmarked),-71.2
10,CCc1ccc(/C=C2\Oc3cc(OS(C)(=O)=O)ccc3C2=O)cc1,11.8
11,O=C(c1cc([N+](=O)[O-])ccc1Cl)N1CCN(Cc2ccccc2)CC1,4.75
12,O=C(COc1ccccc1)N1CCN(S(=O)(=O)c2cccs2)CC1,-31
13,CCOc1ccc(CSC(=N)N)cc1[N+](=O)[O-].Cl,-65.5
14,O=C(CSc1ncn[nH]1)NC12CC3CC(CC(C3)C1)C2,-5.91
15,CCOc1ccc(CNC(=O)CN2C(=O)C(c3ccccc3)Oc3cccnc32)cc1 (centres unmarked),-3.6
16,O=C(CNCc1cccnc1)Nc1cc(C(F)(F)F)ccc1N1CCOCC1.O=C(O)C(=O)O,-67
17,COc1ccc(C(C)=O)cc1COC(=O)c1ccc(S(=O)(=O)N(C)C)cc1,-2.42
18,CCOC(=O)NC(=O)CSc1nc2ccc(C)cc2[nH]1,8.02
19,CCn1c2ccccc2c2cc(NC(=O)C(=O)NCC3CCCO3)ccc21 (centres unmarked),-6.57
20,O=P(O)(c1ccccc1)c1ccccc1O,-7.16
21,CCCCN(CC)CCCNC(=O)c1ccc(CS(=O)(=O)c2c(Cl)cccc2Cl)o1,-55.4
22,C=CCn1c(SCC(=O)C(C)(C)C)nnc1-c1cccs1,-14.3
23,Cc1cccc(C(=O)O/N=C2\CCS(=O)(=O)c3sccc32)c1,1.16
24,COc1cc(C(=O)NCCOc2ccc(F)cc2)c(Br)c(OC)c1OC,3.42

row,Structure (SMILES),"hERG current change (%, negative = inhibition) at 10uM [%]"
1,NC(=S)N/N=C1\CCOc2ccc(F)cc21,-76.9
2,O=C(NC1CCN(Cc2cccc([N+](=O)[O-])c2)CC1)c1ccccc1,-53.7
3,Cc1cc(C)n(-c2ccc(NC(=O)C3CCN(Cc4ccc(C)o4)CC3)cc2)n1,-16.6
4,CCn1c(SCC(=O)NCc2ccco2)nc2ccccc2c1=O,-34.4
5,CCc1ccc(NC(=O)C(=O)NCCN2CCN(S(C)(=O)=O)CC2)cc1,20.5
6,CC(=C/c1ccco1)/C=N/NC(=O)CSc1nnc(SCc2ccc(C)cc2)s1,-3.37
7,O=S(=O)(c1cccc(F)c1)N1CCCN(c2ccc(C(F)(F)F)cn2)CC1,-27.3
8,CC(c1ccccc1)N1CCC(CNC(=S)Nc2cccc(Cl)c2)C1 (centres unmarked),-29.2
9,O=C(Cc1nnc(NC(=O)Nc2ccccc2F)s1)NCc1ccccc1,8.98
10,COc1ccc(C)cc1NC(=O)C(=O)NNC(=O)c1ccco1,17.6
11,CCCOC(=O)CCCCCCCCC(O)CN1CCCCC1.Cl (centres unmarked),-30
12,Cc1cn2c(-c3ccc(Cl)cc3)nnc2s1,-33.3
13,O=C(Nc1ccnn1C1CCN(CCCc2ccccc2)CC1)c1ccccc1Cl,-82.2
14,COc1ccc2c(c1)Sc1ccccc1N2CCN(C)C.O=C(O)C(=O)O,-21.3
15,Cn1c(=O)[nH]c(=O)c2c1nc(N1CCCCC1)n2CC(O)COc1ccc([N+](=O)[O-])cc1 (centres unmarked),-69.8
16,CC(=O)N1CCc2cc(S(=O)(=O)Nc3ccc(C)cc3)ccc21,16.9
17,O=C(Cc1ccccc1)N1CCN(Cc2ccc([N+](=O)[O-])cc2)CC1,-63.4
18,Cc1cccc(CCNC(=O)COc2cc(=O)n(C)c3ccccc23)c1,-17.6
19,O=C(COC(=O)c1ncc(Cl)c(Cl)c1Cl)NC1CCCCCC1,19
20,CC(C)Oc1ccc(N2CC(C(=O)Nc3ccccc3C(=O)NC3CC3)CC2=O)cc1 (centres unmarked),-66.2
21,Br.C=CCn1c(=N)n(CC(=O)c2ccccc2)c2ccccc21,-23.9
22,COc1cccc(N2CCN(C(=O)c3ccc(-c4ccccc4)cc3)CC2)c1,-49.5
23,O=C(O)CCN1CCc2ccccc2C1c1ccncc1 (centres unmarked),13.2
